According to PubChem BioAssay (NCATS):
Records with an inconclusive call do not appear. The source made the active and inactive calls. Calls follow the shape of the dose curve; as a rule, active = well fitted inhibition curve with a large enough effect; inconclusive = small, poorly fitted or top-dose-only effect; inactive = flat fitted curve, though single readings scatter.

Tests used:
Assay in all cases: Cytotoxic Profiling of Annotated Libraries Using Quantitative High-Throughput Screening (AID 1296008); also: nearly all actives have a fitted effect of over 60% in size
Details in all cases: Five cell lines viability, CellTiter-Glo ATP luminescence, 48-72 h; max response: stronger effect = lower value
CRL-7250 = normal cell line; tested on: CRL-7250
Method in brief: (§1)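 Cells exposed to compounds for 48 or 72 hr at 37 degrees Celsius. Viability read as ATP-coupled luminescence with CellTiter-Glo after 10 min at room temperature.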

HEK293 = tested on: HEK293
Method in brief: as §1

HaCat = tested on: HaCat
Method in brief: as §1

KB-3-1 = tested on: KB-3-1
Method in brief: as §1

NIH3T3 = tested on: NIH3T3
Method in brief: as §1
% is scaled to controls: 0 for no effect and ±100 for the full control effect; potency is read from the fitted curve at half-maximal effect.

On1ncc(C2CCNCC2)c1-c1cccc(-c2ccccc2)c1
inactive: outcome (CRL-7250) | max response (HEK293) -1.77% | outcome (HaCat) | max response (KB-3-1) 8.99% | max response (NIH3T3) 1.04%

CCOC(=O)CSc1nc2c(sc3ccccc32)c(=O)n1CCCN1CCCC1
inactive: outcome (CRL-7250) | max response (HEK293) -12.6% | outcome (HaCat) | outcome (KB-3-1) | outcome (NIH3T3)

C[C@H](/C=C/[C@@]1(O)[C@H](C)CC(=O)CC1(C)C)O[C@@H]1O[C@H](CO[C@@H]2OC[C@@H](O)[C@H](O)[C@H]2O)[C@@H](O)[C@H](O)[C@H]1O
inactive: outcome (CRL-7250) | max response (HEK293) -7.74% | outcome (HaCat) | outcome (KB-3-1) | max response (NIH3T3) -1.42%

OC[C@@]1(O)CO[C@H](OC[C@H]2O[C@@H](OC(CCCCc3ccc(O)cc3)CCc3ccc(O)cc3)[C@H](O[C@H]3OC[C@](O)(CO)[C@H]3O)[C@@H](O)[C@@H]2O)[C@@H]1O (stereo not given in full)
inactive: max response (CRL-7250) -11.2% | max response (HEK293) -13.7% | outcome (HaCat) | max response (KB-3-1) 2.31% | outcome (NIH3T3)

OCC1OC(Oc2cc(O)cc(/C=C/c3ccc(OC4OC(CO)C(O)C(O)C4O)cc3O)c2)C(O)C(O)C1O (stereo not given)
inactive: outcome (CRL-7250) | max response (HEK293) 3.22% | outcome (HaCat) | max response (KB-3-1) 5.55% | max response (NIH3T3) 0.921%

COc1ccc2c(c1)N1C(=O)C[C@@]34C=CC[N@+]5([O-])CC[C@H]2[C@H](CC3)[C@@]145
inactive: max response (CRL-7250) 0.465% | outcome (HEK293) | max response (HaCat) 0.691% | outcome (KB-3-1) | max response (NIH3T3) -2.66%

Cc1cc(-n2c(=O)[nH]c(=O)n(C)c2=O)ccc1Oc1ccc(SC(F)(F)F)cc1
inactive: max response (CRL-7250) -0.879% | max response (HEK293) 4.1% | outcome (HaCat) | max response (KB-3-1) 1.4% | outcome (NIH3T3)

CC(C)C(O)(CO)CCO[C@@H]1O[C@H](CO[C@H]2OC[C@](O)(CO)[C@H]2O)[C@@H](O)[C@H](O)[C@H]1O (stereo not given in full)
inactive: max response (CRL-7250) 2.62% | max response (HEK293) -11.4% | max response (HaCat) -9.77% | max response (KB-3-1) 4.64% | outcome (NIH3T3)

C=C[C@@](C)(CCC=C(C)C)O[C@@H]1O[C@H](CO[C@@H]2OC[C@H](O)[C@H](O)[C@H]2O)[C@@H](O)[C@H](O)[C@H]1O
inactive: outcome (CRL-7250) | outcome (HEK293) | max response (HaCat) 0.544% | outcome (KB-3-1) | max response (NIH3T3) 4.46%

CC1C2=CC(=O)OC2(O)CC2C1C(OC(=O)c1ccccc1)C(OC(=O)c1ccccc1)C1(O)C2(C)CCC(O)C1(C)C(=O)O (stereo not given)
inactive: max response (CRL-7250) -2.75% | max response (HEK293) 3.81% | outcome (HaCat) | max response (KB-3-1) -1.08% | max response (NIH3T3) -2.68%

C[C@H]1[C@H](C)CC[C@]2(C(=O)O)CC[C@]3(C(=O)O)C(=CCC4[C@@]5(C)CC[C@H](O[C@@H]6O[C@@H](C)[C@H](O)[C@@H](O)[C@H]6O)C(C)(C)C5CC[C@]43C)[C@H]12 (stereo not given in full)
inactive: outcome (CRL-7250) | max response (HEK293) -0.583% | outcome (HaCat) | max response (KB-3-1) -0.753% | max response (NIH3T3) 4.82%

COc1cc(C2Oc3c(OC)cc(/C=C/C(=O)OC4CC(O)(C(=O)O)CC(O)C4O)cc3C2CO)ccc1O (stereo not given)
inactive: max response (CRL-7250) -7.61% | max response (HEK293) 1.22% | outcome (HaCat) | max response (KB-3-1) 9.01% | outcome (NIH3T3)

CC1(O)CC(O)C2C(C(=O)O)=COC(OC3OC(CO)C(O)C(O)C3OC(=O)/C=C/c3ccc(O)cc3)C21 (stereo not given)
inactive: max response (CRL-7250) 2.15% | max response (HEK293) 1.1% | outcome (HaCat) | max response (KB-3-1) 6.91% | outcome (NIH3T3)

CCC(C)C1NC(=O)C2C(C)CCN2C(=O)C(CC(O)CO)OC(=O)CCNC(=O)C(C)N(C)C(=O)C(C(C)C)N(C)C1=O (stereo not given)
inactive: max response (CRL-7250) -3.99% | max response (HEK293) -0.256% | outcome (HaCat) | max response (KB-3-1) 0.529% | outcome (NIH3T3)

NC(N)=NCCC[C@H](NC(=O)c1sccc1NS(=O)(=O)c1cccc2nsnc12)C(=O)O
inactive: outcome (CRL-7250) | max response (HEK293) -1.44% | max response (HaCat) -1.15% | outcome (KB-3-1) | outcome (NIH3T3)

CC(=O)NC1C(OC2CCC3(C)C(CCC4(C)C3CC=C3C5CC(C)(C)CCC5(C(=O)O)C(O)CC34C)C2(C)C)OC(CO)C(O)C1O (stereo not given)
inactive: max response (CRL-7250) -37.4% | max response (HEK293) -25.2% | outcome (HaCat) | max response (KB-3-1) 0.467% | outcome (NIH3T3)

c1ccc2c(Nc3nnc(-c4ccncc4)s3)cccc2c1
inactive: max response (CRL-7250) 3.08% | outcome (HEK293) | max response (HaCat) -11.3% | max response (KB-3-1) 9.81% | max response (NIH3T3) -0.252%

C[C@@H](c1ccccc1)N(C(N)=NC#N)c1cccc2ncccc12
inactive: outcome (CRL-7250) | max response (HEK293) 0.131% | outcome (HaCat) | outcome (KB-3-1) | max response (NIH3T3) 3.53%

COc1cc(O)c(C(=O)O)c(CCc2ccccc2)c1
inactive: max response (CRL-7250) -1.14% | max response (HEK293) -6.57% | outcome (HaCat) | max response (KB-3-1) 9.04% | max response (NIH3T3) -0.163%

COc1cnc(-c2ccc(Cn3c(CC(C)(C)C(=O)O)c(SC(C)(C)C)c4cc(OC[C@@H]5Cc6ccccc6N5C(C)=O)ccc43)cc2)nc1
inactive: max response (CRL-7250) -2.77% | max response (HEK293) -2.16% | outcome (HaCat) | max response (KB-3-1) -12.4% | max response (NIH3T3) -14.7%

Cc1ccc(Nc2nnc(-c3ccc([N+](=O)[O-])cc3)o2)cc1Cl
inactive: outcome (CRL-7250) | max response (HEK293) -16.7% | outcome (HaCat) | max response (KB-3-1) -2.92% | outcome (NIH3T3)

Cc1oc2nc3c(c(NC(=O)CN4CCCC4=O)c2c1C)CCCC3
inactive: max response (CRL-7250) 3.82% | max response (HEK293) -1.01% | outcome (HaCat) | max response (KB-3-1) 8.69% | outcome (NIH3T3)

C[C@@H]1[C@H]2[C@H](O[C@@H]3O[C@H](CO)[C@@H](O)[C@H](O)[C@H]3O)OC=C(C(=O)O)[C@H]2C[C@@H]1OC(=O)/C=C/c1ccc(O)cc1
inactive: max response (CRL-7250) -1.73% | outcome (HEK293) | max response (HaCat) -1.65% | max response (KB-3-1) 7.88% | max response (NIH3T3) 1.42%

COC(=O)C1=COC(OC2OC(CO)C(O)C(O)C2O)C2C(C)CC(=O)C12O (stereo not given)
inactive: outcome (CRL-7250) | max response (HEK293) 2.83% | max response (HaCat) -24.6% | outcome (KB-3-1) | outcome (NIH3T3)

C=C1C(OC(C)=O)CCC2(C)CCC(C(C)(C)O)CC12 (stereo not given)
inactive: max response (CRL-7250) -5.46% | max response (HEK293) -1.52% | max response (HaCat) -5.19% | max response (KB-3-1) 1.41% | outcome (NIH3T3)

COc1cccc(CNc2ccc(S(=O)(=O)Nc3nc4ccccc4s3)cc2)c1O
inactive: max response (CRL-7250) 0.252% | outcome (HEK293) | max response (HaCat) -8.64% | max response (KB-3-1) 7.86% | max response (NIH3T3) -2.92%

COc1ccc(OC2OC(CO[C@@H]3O[C@@H](C)[C@H](O)[C@@H](O)[C@H]3O)C(O)C(O)C2O)cc1OC (stereo not given in full)
inactive: max response (CRL-7250) 3.33% | max response (HEK293) -0.0887% | outcome (HaCat) | max response (KB-3-1) 5.53% | outcome (NIH3T3)

CC(=O)OCC(Cc1ccccc1)NC(=O)C(Cc1ccccc1)NC(=O)c1ccccc1 (stereo not given)
inactive: outcome (CRL-7250) | max response (HEK293) -2.31% | outcome (HaCat) | max response (KB-3-1) -0.456% | outcome (NIH3T3)

COC(=O)Cn1nc(-c2cccc(OC)c2)c2ccccc21
inactive: max response (CRL-7250) 4.76% | max response (HEK293) -5.92% | outcome (HaCat) | max response (KB-3-1) 1.13% | max response (NIH3T3) 2.46%

CC/C=C/C(O)C(O)C1=C(C)C(=O)C2(O1)C(=O)NC(OC)(C(=O)c1ccccc1)C2O (stereo not given)
inactive: max response (CRL-7250) 0.865% | max response (HEK293) 2.1% | max response (HaCat) -3.32% | outcome (KB-3-1) | outcome (NIH3T3)

C/C=C1/[C@H](O[C@@H]2O[C@H](CO)[C@@H](O)[C@H](O)[C@H]2O)OC=C(C(=O)OC)[C@H]1CC(=O)OCCc1ccc(O)c(O)c1
inactive: max response (CRL-7250) -12.9% | max response (HEK293) -8.69% | outcome (HaCat) | max response (KB-3-1) 4.42% | outcome (NIH3T3)

CC(=O)OC1C(O)C(C)(O)C(/C=C/C(=O)O)C2(C)CCCC(C)(C)C12 (stereo not given)
inactive: max response (CRL-7250) 4.11% | max response (HEK293) 0.298% | outcome (HaCat) | max response (KB-3-1) 6.25% | outcome (NIH3T3)

CC1(C)CC[C@]2(C(=O)O[C@@H]3O[C@H](CO[C@@H]4O[C@H](CO[C@@H]5O[C@H](CO)[C@H](O)[C@H](O)[C@H]5O)[C@@H](O)[C@H](O)[C@H]4O)[C@@H](O)[C@H](O[C@@H]4O[C@H](CO)[C@@H](O)[C@H](O)[C@H]4O)[C@H]3O)[C@H](O)C[C@]3(C)C(=CCC4[C@@]5(C)CC[C@H](O[C@@H]6OC[C@@H](O)[C@H](O)[C@H]6O)[C@@](C)(C(=O)O)C5CC[C@]43C)[C@@H]2C1 (stereo not given in full)
inactive: max response (CRL-7250) 2.11% | max response (HEK293) -1.97% | outcome (HaCat) | outcome (KB-3-1) | outcome (NIH3T3)

COc1cc(/C=C/C(=O)O[C@H]2[C@H](O)[C@@H](CO)O[C@@]2(CO)O[C@H]2O[C@H](CO)[C@@H](O)[C@H](O)[C@H]2O)cc(OC)c1O
inactive: outcome (CRL-7250) | max response (HEK293) -9.27% | max response (HaCat) -10.1% | max response (KB-3-1) 3.15% | outcome (NIH3T3)

CCN=C1N[C@@H]2[C@@H](O)[C@H](O)[C@@H](CO)O[C@@H]2S1
inactive: max response (CRL-7250) 3.4% | max response (HEK293) -6.92% | max response (HaCat) 2.86% | max response (KB-3-1) 6.7% | outcome (NIH3T3)

C=C1CC[C@@]2(OC1)O[C@H]1CC3[C@@H]4CC=C5C[C@@H](O)C[C@@H](O[C@@H]6OC[C@H](O)[C@H](O)[C@H]6O[C@@H]6O[C@@H](C)[C@H](O)[C@@H](O)[C@H]6O)[C@]5(C)C4CC[C@]3(C)[C@H]1[C@@H]2C (stereo not given in full)
inactive: outcome (CRL-7250) | max response (HEK293) -17.1% | outcome (HaCat) | outcome (KB-3-1) | outcome (NIH3T3)

COc1cc(C2Oc3c(OC)cc(CCCO)cc3C2CO)ccc1O (stereo not given)
inactive: outcome (CRL-7250) | max response (HEK293) 3.43% | outcome (HaCat) | outcome (KB-3-1) | max response (NIH3T3) -0.27%

CC(CNS(=O)(=O)C(C)C)c1ccc(-c2ccc(C#N)cc2)cc1 (stereo not given)
active: Potency (CRL-7250) 5.8 µM | Potency (HEK293) 7.31 µM
inactive: outcome (HaCat) | max response (KB-3-1) -27.5% | max response (NIH3T3) -14.2%

CC1OC(OC2C(OC3C(O[C@H]4CC[C@@]5(C)C(CC[C@]6(C)C5CC=C5C7CC(C)(C)CC(O)[C@]7(C)CC[C@]56C)C4(C)C)OC(C(=O)O)C(O)C3O)OCC(O)C2O)C(O)C(O)C1O (stereo not given in full)
inactive: outcome (CRL-7250) | max response (HEK293) 4.82% | max response (HaCat) -11.3% | max response (KB-3-1) 9.21% | outcome (NIH3T3)
